Screening results deposited in PubChem by National Center for Advancing Translational Sciences (NCATS).
Most compounds without a hit are left out; they make up all but 20% or so of the library.
Pf growth 48h: P. falciparum growth inhibition at 48 hours (one generation); 310,000 compounds, 5.9% hits; P. falciparum luciferase growth in erythrocytes, 48 h; Potency, µM (titrated, usually from 28.7 µM), without a hit: at the highest dose activity change, negative = inhibition, actives largely listed as inhibitors; note: potency is the fitted concentration of half-maximal effect; % is set by controls: 0 for no effect and ±100 for the full control effect
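First compound was added to culture medium, then infected red cells at 0.1% parasitemia and 2% hematocrit (final). After incubation at 37 C under 5% CO2, luciferase detection reagent was dispensed and light output recorded.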
Cycloheximide cs: affects cycloheximide protein synthesis inhibition readout, counter-screen | 300,000 compounds, 12% hits | cell reporter, cycloheximide protein synthesis inhibition counterscreen | max response, %; in the data active = max response mostly above about 13%, no sharp cut-off; inactive = mostly below about 14%; note: read at 38.3 µM for the half of the compounds with a filed dose; 0% is about no effect
Shiga toxin inh: inhibitors of Shiga toxin in Vero cells; inhibition, % at 38.7 µM; 290,000 compounds, 9.2% hits; Vero cells, Shiga toxin protein synthesis inhibition reporter; in the data active = inhibition mostly above about 28%, no sharp cut-off; inactive = mostly below about 43%; note: 0% is about no effect
Pf growth 96h: P. falciparum growth inhibition at 96 hours | P. falciparum luciferase reporter growth, 96 h | Potency, µM (titrated, usually from 28.7 µM), for the others: top-dose activity change, negative = inhibition, most hits filed as inhibitors | 320,000 compounds, 6.9% hits | AID 504834; note: potency is the fitted concentration of half-maximal effect; % is set by controls: 0 for no effect and ±100 for the full control effect
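Readout is luminescence from an integrated firefly luciferase in P. falciparum. Red cells, 2% hematocrit and 0.05% parasitemia final, were cultured with compound through two parasite generations (96 hours) at 37 C, 5% CO2.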
HCMV antiviral: human cytomegalovirus inhibition; activity change, negative = inhibition, % at 57.5 µM; AID 1259415; HFF cells, HCMV-luciferase reporter, 72 h; hits give low values; 410,000 compounds, 4.5% hits; in the data active = activity change below about -60%; inconclusive = no clear call, values can overlap the other calls; inactive = above about -39%; note: % is set by controls: 0 for no effect and ±100 for the full control effect
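Screen run at 2 compound doses on HFFs infected with reporter HCMV, MOI 1 PFU/cell. Luciferase activity from cell lysates at 72 h post infection gave inhibition relative to buffer-only and Salinomycin wells.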
The depositor's hits bear a star. Unless noted, calls come from the whole dose curve; as a rule, active = well fitted inhibition curve with a large enough effect; inconclusive = small, poorly fitted or top-dose-only effect, or another doubt; inactive = no such curve, though single readings can be large or run the other way.

How did CCc1ccc(NC(=O)C2CCCN(S(=O)(=O)c3cnc[nH]3)C2)cc1 (centres undefined) do in these assays?
Pf growth 48h: -6%; Cycloheximide cs: -2; Shiga toxin inh: -8; Pf growth 96h: inconclusive

Results for CCOC(=O)c1cc(-c2ccc(N3CCOCC3)cc2)nn1-c1ccccc1 ?
Pf growth 48h: inconclusive; Cycloheximide cs: 13; Shiga toxin inh: -1; Pf growth 96h: inconclusive; HCMV antiviral: 13

What do the screens show for `O=C(COc1ccccc1)c1ccccc1`?
HCMV antiviral: 0

What do the screens show for `CCN(CC)CCCNC(=O)c1ccc2c(Cl)c3c(nc2c1)CCCC3`?
Pf growth 48h: -13%; Cycloheximide cs: -6; Shiga toxin inh: -21; Pf growth 96h: inconclusive; HCMV antiviral: -88*

Results for CCCN(CCC)C(=O)CSc1nc2ccsc2c(=O)n1NC(=O)c1ccccc1 ?
Pf growth 48h: 77%; Cycloheximide cs: 19*; Shiga toxin inh: 32; Pf growth 96h: 222%; HCMV antiviral: 95

What do the screens show for `CCC1Nc2ncnc(N3CCCCC3)c2N(Cc2ccc(C)cc2)C1=O` (centres undefined)?
HCMV antiviral: -14

Results for CCc1nnc(NC(=O)c2ccc3ccccc3n2)s1 ?
Pf growth 48h: -46%; Cycloheximide cs: 45*; Shiga toxin inh: 70*; Pf growth 96h: -38%; HCMV antiviral: 37

What do the screens show for `O=C(Nc1ccccc1)C1=C[C@@H](c2ccc(Br)cc2)C[C@@H](OCCCCO)O1`?
Pf growth 48h: inconclusive; Cycloheximide cs: 52*; Shiga toxin inh: 86*; Pf growth 96h: inconclusive; HCMV antiviral: 42

How did COc1ccc(N(CC(=O)NC2CCCCC2)C(=O)c2snc(C(N)=O)c2N)cc1 do in these assays?
Pf growth 48h: -15%; Cycloheximide cs: -4; Shiga toxin inh: 17; Pf growth 96h: -36%; HCMV antiviral: 5

How did CC(C)c1ccc(NC(=O)c2ccc3c(c2)CCN3S(=O)(=O)c2ccccc2)cc1 do in these assays?
HCMV antiviral: -30

How did O=C(Nc1ccccc1)O/N=C/c1ccccc1Cl do in these assays?
Cycloheximide cs: 54*; Shiga toxin inh: 64*; Pf growth 96h: 15%

What do the screens show for `C#CCNC(=O)C1=C[C@@H](c2ccc(C(F)(F)F)cc2)C[C@@H](OCCCCO)O1`?
Pf growth 48h: inconclusive; Cycloheximide cs: 2; Shiga toxin inh: 4; Pf growth 96h: inconclusive; HCMV antiviral: -20

How did CC(=O)NC(Cc1cccc(C)c1)C(=O)NC1CCN(C(=O)c2ccc([N+](=O)[O-])cc2)CC1 (centres undefined) do in these assays?
Pf growth 48h: 26%; Cycloheximide cs: -2; Shiga toxin inh: -8; Pf growth 96h: inconclusive; HCMV antiviral: -74*

How did N#Cc1nccnc1S(=O)(=O)c1cccs1 do in these assays?
Pf growth 48h: 4%; Cycloheximide cs: -2; Shiga toxin inh: 2; Pf growth 96h: -2%; HCMV antiviral: -97*

How did CN(C)C(CNC(=O)c1ccc(S(=O)(=O)N(C)C)cc1)Cc1ccccc1 (centres undefined) do in these assays?
Pf growth 48h: -7%; Cycloheximide cs: 7; Shiga toxin inh: -12; Pf growth 96h: -28%; HCMV antiviral: -16

What do the screens show for `O=C(CC1NC(=S)NC1=O)c1ccc(Cl)cc1` (centres undefined)?
Pf growth 48h: 4%; Cycloheximide cs: 0; Shiga toxin inh: 9; Pf growth 96h: 22%; HCMV antiviral: -20

Results for Oc1cccc(NC(=S)N=Nc2c(O)[nH]c3ccccc23)c1 ?
Pf growth 48h: 11%; Cycloheximide cs: 42*; Shiga toxin inh: 62*; Pf growth 96h: -10%; HCMV antiviral: 0

How did CC(=O)c1oc2ccccc2c1N do in these assays?
Pf growth 48h: 19%; Cycloheximide cs: 0; Shiga toxin inh: -2; Pf growth 96h: 85%; HCMV antiviral: 65

Results for O=C(Nc1nncs1)C1CC(=O)N(CCc2ccc(F)cc2)C1 (centres undefined) ?
Pf growth 48h: 7%; Cycloheximide cs: 1; Shiga toxin inh: -4; Pf growth 96h: 0%; HCMV antiviral: -66*

What do the screens show for `O=C(CSc1ncn[nH]1)N1N=C2/C(=C/c3ccco3)CCCC2C1c1ccco1` (centres undefined)?
Pf growth 48h: 12µM*; Cycloheximide cs: -1; Shiga toxin inh: -6; HCMV antiviral: -34

Results for CC1CCN(c2ccc(NC(=O)Cn3c(=O)oc4ccccc43)cc2)CC1 ?
Pf growth 48h: 21%; Cycloheximide cs: 2; Shiga toxin inh: -7; Pf growth 96h: inconclusive; HCMV antiviral: -15

How did COC(=O)[C@]12CCCCC=C1N(Cc1cccc3ccccc13)C(=O)[C@H](CC(=O)NCc1ccc(OC)c(OC)c1)C2 do in these assays?
HCMV antiviral: -86*

Results for COC(=O)c1ccc(N2CCOCC2)c(F)c1 ?
Cycloheximide cs: 7; Shiga toxin inh: 16; Pf growth 96h: 94%; HCMV antiviral: -26

What do the screens show for `O=C(CCCOc1ccc(Cl)cc1Cl)NN1CCOCC1`?
Pf growth 48h: 15%; Cycloheximide cs: 0; Shiga toxin inh: 13; Pf growth 96h: 0%; HCMV antiviral: 11

What do the screens show for `COc1ccc(-n2c(SCC(=O)Nc3ncc(Cl)cc3Cl)nc3ccccc32)cc1`?
Pf growth 48h: inconclusive; Cycloheximide cs: -6; Shiga toxin inh: 17; Pf growth 96h: inconclusive

How did CCN(CC)C(=O)CCCSc1nnc(Nc2ccccc2F)s1 do in these assays?
Pf growth 48h: 20%; Cycloheximide cs: 44*; Shiga toxin inh: 85*; Pf growth 96h: inconclusive; HCMV antiviral: 55

What do the screens show for `COc1cnn(-c2ccc(C)cc2)c(=O)c1SCc1ccccc1`?
Pf growth 48h: 55%; Cycloheximide cs: 38*; Shiga toxin inh: 84*; Pf growth 96h: 16%; HCMV antiviral: inconclusive

How did CC(C)c1nnc(NC(=O)c2ccc(S(=O)(=O)N3CCOCC3)cc2)s1 do in these assays?
Pf growth 48h: 13%; Cycloheximide cs: -1; Shiga toxin inh: -15; Pf growth 96h: inconclusive; HCMV antiviral: 0

What do the screens show for `CCOc1cc(/C=N/N=C(/N)c2nonc2N)cc(Br)c1OCc1ccc(Cl)cc1`?
Pf growth 48h: inconclusive; Cycloheximide cs: 15; Shiga toxin inh: 2; HCMV antiviral: 13

Results for O=C1CC2(CCCCC2)Oc2ccc(O)cc21 ?
Pf growth 48h: -24%; Cycloheximide cs: -3; Shiga toxin inh: -11; Pf growth 96h: 4.1µM*; HCMV antiviral: inconclusive

How did CC(=O)O[C@H]1CCC2C3CC[C@H]4[C@@H](O)[C@H](O)CC[C@]4(C)C3CC[C@@]21C (some centres undefined) do in these assays?
HCMV antiviral: -3

How did COc1ccc(NC(=O)CCCc2ccccc2)c(OC)c1 do in these assays?
Pf growth 48h: 32%; Cycloheximide cs: 19*; Pf growth 96h: 1%; HCMV antiviral: 89
